Screens as filed in PubChem.
This excerpt belongs to a sample that is enriched for hits.
ST2 IL33 inh: blocks human ST2 binding to IL-33; Q01638; hit rate 2.3% among 78,000; inhibition, % for hits at 17 µM; AID 1259354; AlphaLISA ST2-Fc/biotin-IL-33 interaction, 1 h; in the data active = inhibition above about 30%
Target sequence (Q01638 whole entry, looked up): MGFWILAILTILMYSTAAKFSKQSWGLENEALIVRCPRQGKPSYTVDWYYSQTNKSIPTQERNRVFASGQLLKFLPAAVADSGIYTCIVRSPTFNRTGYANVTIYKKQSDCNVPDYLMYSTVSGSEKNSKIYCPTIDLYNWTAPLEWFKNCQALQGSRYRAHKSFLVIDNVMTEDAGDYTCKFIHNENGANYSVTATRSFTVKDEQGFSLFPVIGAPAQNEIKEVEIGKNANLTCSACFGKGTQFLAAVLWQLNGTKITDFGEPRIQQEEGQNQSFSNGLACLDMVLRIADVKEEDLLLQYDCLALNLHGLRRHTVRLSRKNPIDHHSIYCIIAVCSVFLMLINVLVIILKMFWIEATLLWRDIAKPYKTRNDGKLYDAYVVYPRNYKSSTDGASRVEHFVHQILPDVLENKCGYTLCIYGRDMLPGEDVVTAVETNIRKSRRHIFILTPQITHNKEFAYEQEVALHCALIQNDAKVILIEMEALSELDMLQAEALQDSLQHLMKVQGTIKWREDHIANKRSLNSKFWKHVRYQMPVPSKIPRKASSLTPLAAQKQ
Active calls of the source: *; i = inactive.

SMILES	ST2 IL33 inh
Cc1cc(Sc2ccccc2NC(=O)Nc2ccc(F)c(Cl)c2)n2ncnc2n1	i
COc1ccc(Nc2cc(C)nc(Nc3ccc(NC(=O)C4CCCCC4)cc3)n2)cc1	34%*
CSc1nc(-c2ccco2)nc2c1c(=O)n(C)c(=O)n2C	i
Cc1ccccc1Nc1sc(C(=O)c2ccccc2)c(N)c1C#N	i
CCN1C(=O)N(CCc2ccccc2)C2(CCN(Cc3cccc(OC)c3OC)CC2)C1=O	i
Cn1c(C(=O)Nc2cccc(Cl)c2)cc2c(=O)n3ccccc3nc21	i
O=C(c1ccc2nc3ccsc3c(=O)n2c1)N1CCC(Cc2ccccc2)CC1	i
O=C(CSc1nc2ccccc2s1)c1ccccc1	i
CN1CCN(C2=NC(=O)/C(=C/c3cccs3)S2)CC1	i
COc1ccc(CN2CCCN(CC(=O)Nc3cccc(SC)c3)S2(=O)=O)cc1	i
COc1c(Sc2ccc([N+](=O)[O-])cc2)c(C)nn1-c1ccccc1	30%*
O=S1(=O)CC2N=C(N3CCC4(CC3)OCCO4)SC2C1 (configuration not stated)	i
O=S(=O)(NCc1cccnc1)c1cccs1	i
CCCOc1ccc2oc(=O)c3c(c2c1)CCCN3C(=O)CN1CCN(C(=O)c2ccco2)CC1	i
Cc1n[nH]c(C)c1S(=O)(=O)N1CCN(c2ccccc2F)CC1	i
O=C(CC1Sc2ccccc2NC1=O)Nc1ccccc1OC(F)F (configuration not stated)	i
COc1ccccc1N1CCN(C2CCN(S(=O)(=O)c3ccc(Cl)cc3)CC2)CC1	i
CC(C)[C@H]1NC(=O)[C@@H]2[C@@H](NC(=O)NC3CCCCC3)CCN2C1=O	43%*
CC(=O)Oc1ccc2c(=O)c(Oc3ccccc3)coc2c1	i
COc1ccccc1-n1c(SCc2ccccc2)nc2c(c1=O)SCC2	i
Cc1ccc2oc(=O)c(C=C(O)c3ccc(F)cc3)nc2c1	i
Cc1c(Cl)c(C)c([N+](=O)[O-])c(O)c1C=Nc1ccc(F)cc1	i
COCC(=O)N1Cc2c(ncn2Cc2ccc(OC)cc2)C[C@H]1C(=O)OC	68%*
Cc1ccc(C)c(NS(=O)(=O)c2cccc3c2C(=O)c2ccccc2C3=O)c1	54%*
COc1ccc(/C=c2\sc3n(c2=O)CN(c2cccc(F)c2)CN=3)cc1OC	i
SMILES	ST2 IL33 inh
CC(=O)N1c2c(cc(Br)cc2S(=O)(=O)N(C)c2cc(C)ccc2C)CC1C (configuration not stated)	i
NNC(=O)C(=O)Nc1nc(-c2ccc(Br)cc2)cs1	i
Cc1cc(-c2nc(-c3ccc(Cl)cc3)no2)ccc1[N+](=O)[O-]	i
CC(C)NS(=O)(=O)c1ccc2[nH]c(=O)sc2c1	i
COC(=O)c1ccc(NS(=O)(=O)c2cc(Br)cc3c2N(C(C)=O)C(C)C3)cc1 (configuration not stated)	i
CNC(=O)C1CCC(Cn2c(=O)c3sccc3n(CC(=O)Nc3cccc(C(C)=O)c3)c2=O)CC1 (configuration not stated)	i
COCCc1nc2ccc(C(=O)N3CCCC(C(=O)c4cccnc4)C3)cc2o1 (configuration not stated)	i
Oc1c(C=Nc2ccc(F)cc2)[nH]c2ccc(Br)c(Cl)c12	30%*
O/N=C\c1c(O)c(Br)cc2oc3c(c12)CCCC3	38%*
O=[N+]([O-])c1cc([N+](=O)[O-])c2cn(-c3ccccc3)nc2c1	i
COC(=O)c1ccn(CC(=O)Nc2cc(C)nn2C2CCCCC2)n1	i
Cc1cnccc1C(=O)NCC1CCCN(Cc2ccccn2)C1 (configuration not stated)	i
O=C(c1cc(-c2ccc(Cl)cc2)on1)N1CCCCC1	i
CCOc1cc(C=O)cc(I)c1OCC(=O)O	i
O=C(c1cc(-c2ccc(F)cc2)on1)N1CCc2ccccc2C1	i
Cc1cccc(C(=O)Nc2ccc([N+](=O)[O-])c(NC(=O)c3cccc(C)c3)c2)c1	i
Cc1cccc(OCCCC(=O)Nc2ncn[nH]2)c1	i
CN1CCN(S(=O)(=O)c2ccc([N+](=O)[O-])cc2)CC1	i
Cc1ccc(NC(=O)COc2ccc(C)cc2)cc1	i
COc1ccc(N/C=C(/c2cc(O)ccc2O)[N+](=O)[O-])cc1	45%*
COc1ccc(NC(=O)c2c(NC(=O)c3ccco3)sc3c2CCC3)cc1Cl	i
O=C1N=C(N2CCOCC2)S/C1=C/c1ccc(Cl)cc1	i
O=c1[nH]nc(Cc2ccccc2)c2ccccc12	i
Clc1ccccc1Nc1cccc2nccnc12	39%*
O=C(COc1ccc(Br)cc1)Nc1ccc(-c2nc3ncccc3o2)cc1	33%*
SMILES	ST2 IL33 inh
COc1ccc(-c2noc([C@@H]3C[C@H](NS(=O)(=O)c4ccc(C)cc4)CN3C)n2)cc1	i
Cc1ccc(C2(O)CCN(c3nc4ccccc4s3)CC2)nc1	i
O=C(CNS(=O)(=O)c1ccc(Br)s1)N1CCN(c2cccc(Cl)c2)CC1	i
C=CCn1c(=O)c(-c2ccc3ccccc3n2)cc2ccccc21	i
CC1=NN(c2ccccc2)C(=O)/C1=C\c1ccccc1OCc1ccccc1	40%*
Cc1nn(S(=O)(=O)c2ccccc2)c(C)c1Sc1ccc([N+](=O)[O-])cc1	i
CN1C[C@@H](NC(=O)c2ccc(F)cc2)C[C@H]1c1nc(-c2ccccc2)no1	i
C=CCOc1ccc(/C=C2\C(=O)N(c3ccc(Cl)c(C(=O)O)c3)N=C2C)cc1OC	i
CCCn1ncc(C(=O)N2CCCC2c2nc(-c3ccncc3)no2)c1C (configuration not stated)	i
Cc1ccccc1N=C1NC(=O)c2cccc([N+](=O)[O-])c21	i
N=Nc1[nH]c(N)c2ccccc12	46%*
CC(=O)c1ccc(C(=O)N2CCc3c(cnc(C)c3CNC(=O)/C=C/c3ccccc3)C2)s1	i
CCn1c(=O)ccc2cc(OC)ccc21	31%*
COc1ccc(CNC(=O)c2ccccc2O)cc1	i
O=[N+]([O-])c1cc(CN2CCOCC2)ccc1O	i
Cc1cccc(N2C(=O)CC(N3CCN(c4ccc(F)cc4)CC3)C2=O)c1 (configuration not stated)	i
Cc1ccc(-n2c(SCC(=O)Nc3cccc(C(F)(F)F)c3)nc3c(c2=O)SCC3)cc1	i
O=C(Nc1ccnn1C1CCN(Cc2ccc3c(c2)CCO3)CC1)C1CC1	i
CN(C)CCNC(=O)C1(O)c2ccccc2NC(=O)N1c1ccc(Cl)c(Cl)c1 (configuration not stated)	i
Cc1cc(NC(=O)Cn2c(=O)n(-c3ccc(C)c(F)c3)c(=O)c3sccc32)n[nH]1	i
CC(=O)n1cc(/C=C2/N=C(c3ccccc3)OC2=O)c2ccccc21	61%*
OC1(c2ccccc2)CCN(c2nccc(CCC(F)(F)F)n2)C1 (configuration not stated)	i
O=C1C(=O)N(CCc2ccccc2)C(c2ccc(Cl)cc2)C1=C(O)c1ccccc1 (configuration not stated)	i
Cc1nn(C(=O)c2ccc([N+](=O)[O-])cc2)c(C)c1Sc1ccccc1	42%*
O=C1Nc2cc(Cl)c(Cl)cc2N(O)N1c1cccc(C(F)(F)F)c1	i
